In paper PMC3218832:

Key:
Assay in all cases: protein binding microarray; high values mean tight binding
Settings in all cases: dsDNA, one strand shown
RELARELA (p65 homodimer) = RELARELA (p65 homodimer) (Homo sapiens, UniProt Q04206 1-307)
p50p50 homodimer = p50p50 homodimer (Homo sapiens, UniProt P19838 7-356)
p52p52 homodimer = biological target: T1, p52p52 homodimer (Homo sapiens, UniProt Q00653 4-332)
T1 sequence: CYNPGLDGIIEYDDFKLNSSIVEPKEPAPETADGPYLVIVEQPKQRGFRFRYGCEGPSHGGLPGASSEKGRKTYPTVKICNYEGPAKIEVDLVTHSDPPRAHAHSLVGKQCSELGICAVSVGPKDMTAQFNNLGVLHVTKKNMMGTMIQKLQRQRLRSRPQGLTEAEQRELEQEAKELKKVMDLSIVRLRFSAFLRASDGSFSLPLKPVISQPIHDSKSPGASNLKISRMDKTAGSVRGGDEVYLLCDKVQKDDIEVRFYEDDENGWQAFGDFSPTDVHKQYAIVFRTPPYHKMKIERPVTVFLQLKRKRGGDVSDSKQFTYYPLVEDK

[1] = biological target: RELA (p65) subunit of heterodimer;p50 subunit (Homo sapiens;Homo sapiens, UniProt Q04206;P19838 1-307;7-356)
RELA (p65) subunit of heterodimer;p50 subunit, sequence (Q04206 1-307, chain 1 of 2): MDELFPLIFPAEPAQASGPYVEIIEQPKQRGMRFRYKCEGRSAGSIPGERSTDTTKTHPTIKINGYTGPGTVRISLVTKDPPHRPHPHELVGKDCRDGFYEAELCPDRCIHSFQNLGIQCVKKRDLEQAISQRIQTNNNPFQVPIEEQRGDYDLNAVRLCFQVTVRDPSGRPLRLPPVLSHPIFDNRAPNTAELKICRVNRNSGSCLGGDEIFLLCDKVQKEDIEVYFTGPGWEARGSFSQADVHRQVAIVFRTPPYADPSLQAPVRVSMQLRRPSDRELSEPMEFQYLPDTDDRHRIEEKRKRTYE
RELA (p65) subunit of heterodimer;p50 subunit, sequence (P19838 7-356, chain 2 of 2): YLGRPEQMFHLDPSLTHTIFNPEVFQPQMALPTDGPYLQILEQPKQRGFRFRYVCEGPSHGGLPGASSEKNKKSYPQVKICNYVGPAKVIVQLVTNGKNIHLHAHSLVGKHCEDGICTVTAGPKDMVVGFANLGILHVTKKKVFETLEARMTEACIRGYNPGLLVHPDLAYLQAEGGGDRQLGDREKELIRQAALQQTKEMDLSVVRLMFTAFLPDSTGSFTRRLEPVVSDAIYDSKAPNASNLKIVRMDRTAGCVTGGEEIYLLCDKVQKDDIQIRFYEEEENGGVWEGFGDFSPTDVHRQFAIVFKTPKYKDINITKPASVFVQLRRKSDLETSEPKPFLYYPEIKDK

[2] = biological target: RELA (p65) subunit of heterodimer;p52 subunit (Homo sapiens;Homo sapiens, UniProt Q04206;Q00653 1-307;4-332)
RELB subunit;p50 subunit = RELB subunit;p50 subunit (Homo sapiens;Homo sapiens, UniProt Q01201;P19838 120-401;7-356)
RELB subunit;p52 subunit = biological target: T2, RELB subunit;p52 subunit (Homo sapiens;Homo sapiens, UniProt Q01201;Q00653 120-401;4-332)
T2 sequence 1: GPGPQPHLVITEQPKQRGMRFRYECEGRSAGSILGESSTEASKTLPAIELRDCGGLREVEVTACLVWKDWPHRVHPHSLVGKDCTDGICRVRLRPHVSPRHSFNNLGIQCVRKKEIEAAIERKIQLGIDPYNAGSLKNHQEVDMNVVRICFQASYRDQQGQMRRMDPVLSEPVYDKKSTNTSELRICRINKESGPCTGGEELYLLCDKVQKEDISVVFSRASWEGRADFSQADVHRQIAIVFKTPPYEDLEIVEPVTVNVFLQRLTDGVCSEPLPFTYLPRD
T2 sequence 2: T1 sequence

[3] = biological target: C-Rel subunit;p50 subunit (Homo sapiens;Homo sapiens, UniProt Q04864;P19838 1-285;7-356)
[4] = biological target: T3, C-Rel subunit;p52 subunit (Homo sapiens;Homo sapiens, UniProt Q04864;Q00653 1-285;4-332)
T3 sequence 1: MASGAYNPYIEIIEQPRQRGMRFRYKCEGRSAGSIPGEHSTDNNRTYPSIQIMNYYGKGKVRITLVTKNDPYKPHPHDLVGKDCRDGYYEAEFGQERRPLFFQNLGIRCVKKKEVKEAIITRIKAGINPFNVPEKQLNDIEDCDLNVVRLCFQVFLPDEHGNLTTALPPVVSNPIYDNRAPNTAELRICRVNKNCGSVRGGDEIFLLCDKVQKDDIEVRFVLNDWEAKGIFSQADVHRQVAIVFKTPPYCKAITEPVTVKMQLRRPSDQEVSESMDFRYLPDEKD
T3 sequence 2: T1 sequence

p50p50 homodimer, sequence (P19838 7-356): as the sequence (P19838 7-356, chain 2 of 2) above
RELARELA (p65 homodimer), sequence (Q04206 1-307): as the sequence (Q04206 1-307, chain 1 of 2) above

Sequence | binding signal (RELARELA (p65 homodimer)) | binding signal (p50p50 homodimer) | binding signal (p52p52 homodimer) | binding signal [1] | binding signal [2] | binding signal (RELB subunit;p50 subunit) | binding signal (RELB subunit;p52 subunit) | binding signal [3] | binding signal [4]
AAAGACGCCCC | -0.195 z-score | 0.408 z-score | 0.153 z-score | 0.135 z-score | 0.105 z-score | 0.331 z-score | 0.432 z-score | 0.326 z-score | -0.126 z-score
CAGGTTGTCCT | -0.115 z-score | -0.869 z-score | -0.451 z-score | -0.774 z-score | -0.884 z-score | -0.961 z-score | -0.805 z-score | -1.05 z-score | -0.71 z-score
AGGAGGTCCCC | 0.488 z-score | 0.454 z-score | 0.466 z-score | 0.767 z-score | 0.75 z-score | 0.631 z-score | 0.644 z-score | 0.617 z-score | 0.715 z-score
CGGAAGCTCCT | -0.12 z-score | -1.95 z-score | -0.752 z-score | -1.05 z-score | -1.08 z-score | -1.17 z-score | -1.2 z-score | -1.46 z-score | -0.785 z-score
AGGTAGGTCCC | -0.0694 z-score | -0.0842 z-score | 0.305 z-score | -0.0951 z-score | 0.0859 z-score | 0.0975 z-score | 0.178 z-score | 0.0304 z-score | 0.122 z-score
AAAGTGATCCT | -0.833 z-score | -1.79 z-score | -0.692 z-score | -1.3 z-score | -1.06 z-score | -1.27 z-score | -0.978 z-score | -1.55 z-score | -0.986 z-score
AAAGAGACCCT | -1.1 z-score | -0.515 z-score | -0.457 z-score | -0.679 z-score | -0.542 z-score | -0.626 z-score | -0.766 z-score | -1.12 z-score | -0.688 z-score
CGGGTAGTCCC | 1.24 z-score | 0.936 z-score | 1.66 z-score | 1.36 z-score | 1.23 z-score | 0.735 z-score | 1.17 z-score | 1.09 z-score | 1.5 z-score
GGATGGCTCCT | -0.414 z-score | -1.51 z-score | -0.721 z-score | -1.07 z-score | -1.08 z-score | -1.19 z-score | -1.05 z-score | -1.64 z-score | -0.938 z-score
GAGTATATCCT | -0.264 z-score | -1.06 z-score | -0.578 z-score | -0.876 z-score | -0.768 z-score | -1 z-score | -0.866 z-score | -1.36 z-score | -0.891 z-score
CAGAAAGTCCT | 1.03 z-score | -0.724 z-score | -0.508 z-score | -0.351 z-score | -0.61 z-score | -0.693 z-score | -0.785 z-score | -0.362 z-score | -0.371 z-score
CAGGATCCCCT | -0.318 z-score | 1.34 z-score | 1.3 z-score | 1.91 z-score | 1.43 z-score | 1.79 z-score | 1.65 z-score | 1.34 z-score | 0.975 z-score
AAGGTCACCCT | -0.86 z-score | -1.49 z-score | -0.495 z-score | -0.903 z-score | -0.928 z-score | -0.645 z-score | -0.697 z-score | -1.21 z-score | -0.77 z-score
GAATAGGTCCT | -0.471 z-score | -1.25 z-score | -0.387 z-score | -1.08 z-score | -0.8 z-score | -0.766 z-score | -0.501 z-score | -1.35 z-score | -0.527 z-score
GGATGCATCCC | -0.168 z-score | -0.953 z-score | -0.436 z-score | -0.723 z-score | -0.685 z-score | -0.7 z-score | -0.821 z-score | -1.05 z-score | -0.672 z-score
